Our source for the inhibition values is ChEMBL document CHEMBL3433997, “St. Jude Leishmania screening dataset” (2016).

Holding throughout (format): functional
In test [1] the target is Solute carrier family 2, facilitated glucose transporter member 1 (Homo sapiens) (UniProt P11166). Description: ST_JUDE_LEISH: Cytotoxicity at 2uM final concentration against transgenic Leishmania Mexicana promastigotes LmGLUT1 that are glucose transport deficient and complemented with the human glucose transporter GLUT1. Activity is measured by DNA content using SYBR green in vitro.
Sequence of Solute carrier family 2, facilitated glucose transporter member 1 (Homo sapiens) (P11166 whole entry): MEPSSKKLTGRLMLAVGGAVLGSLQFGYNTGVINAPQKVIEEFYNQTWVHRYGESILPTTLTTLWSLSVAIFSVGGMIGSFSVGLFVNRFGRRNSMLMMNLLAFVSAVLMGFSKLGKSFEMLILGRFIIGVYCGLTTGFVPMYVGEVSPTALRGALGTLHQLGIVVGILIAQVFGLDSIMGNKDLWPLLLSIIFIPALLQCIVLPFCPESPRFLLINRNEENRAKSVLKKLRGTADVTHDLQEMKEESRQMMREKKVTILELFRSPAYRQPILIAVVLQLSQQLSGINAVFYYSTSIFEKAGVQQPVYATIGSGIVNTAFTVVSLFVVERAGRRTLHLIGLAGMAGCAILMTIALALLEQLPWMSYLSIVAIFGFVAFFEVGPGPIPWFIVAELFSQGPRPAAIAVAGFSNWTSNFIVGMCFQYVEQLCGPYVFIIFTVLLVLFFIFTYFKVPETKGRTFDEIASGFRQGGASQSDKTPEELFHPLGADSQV

The target of test [2] is Hexose transporter 1 (Plasmodium falciparum) (UniProt O97467). Description: ST_JUDE_LEISH: Cytotoxicity at 2uM final concentration against transgenic Leishmania Mexicana promastigotes LmPfHT that are glucose transport deficient and complemented with the Plasmodium falciparum hexose transporter. Activity is measured by DNA content using SYBR green in vitro.
Test [3] addresses Glucose transporter (Leishmania mexicana) (UniProt O61059). As to the kind of experiment: ST_JUDE_LEISH: Cytotoxicity at 2uM final concentration against transgenic Leishmania Mexicana promastigotes LmGT2 that are glucose transport deficient and complemented with the L. Mexicana glucose transporter 2. Activity is measured by DNA content using SYBR green in vitro.

As to `CN(C)CCCOc1ccc(-c2nc(-c3ccc4c(c3)CCC4=NO)c(-c3ccncc3)[nH]2)cc1`, the inhibition in test [1] was 2.55%; in test [2], 2.33%; in test [3], 1.24%.

Consider `CN(CCCCCNC(=O)/C=C/c1ccc(Cl)c(Cl)c1)CCc1c[nH]c2ccccc12`, for which the inhibition in test [1] turned out to be 20.6%; in test [2], 20%; in test [3] it was 12.6%.

In the case of `CCc1c[nH]c2c(N3CCCC3=O)cc(C(=O)N[C@@H](Cc3ccccc3)[C@H](O)CNC(C)(C)c3cccc(C(F)(F)F)c3)cc12`, the inhibition is -1.29% in test [1], -2.43% in test [2] and -0.27% in test [3].

For `CCCCCN1CCN(Cc2cccc(NC(=O)c3ccc(Cl)c(Cl)c3)c2)CC1`, the inhibition came to 1.39% in test [1], 1.08% in test [2] and 1.32% in test [3].

Take `COc1ccccc1C1CCN(C2CCC(NC(=O)/C=C/c3cccc(Cl)c3)CC2)CC1` (configuration not stated): the inhibition was 3.59% in test [1], 0.95% in test [2] and -0.85% in test [3].

In the case of `COc1ccc(-c2cnc(N)nc2N)cc1Cl`, the inhibition is 1.93% in test [1], 1.5% in test [2] and 2.06% in test [3].

Take `CC(C)(C)c1cc(C(=O)N2CCN(c3ncnc4ccsc34)CC2)n(Cc2ccccc2)n1`: the results for the inhibition in test [1], in test [2] and in test [3] were 4.27%, 4.01% and 2.2%, respectively.

For the molecule `N#Cc1ccc2c(c1)CCN(CCC1CCC(NC(=O)/C=C/c3ccc(Cl)c(Cl)c3)CC1)CC2` (configuration not stated), the results for the inhibition in test [1], in test [2] and in test [3] were 9.87%, 13.1% and 6.83%, respectively.

Take `COc1ccc2nccc([C@@H](O)CN3CCC(NCCOc4cccc(C(F)(F)F)c4)CC3)c2c1`: the values for the inhibition in test [1], in test [2] and in test [3] were 9.63%, 12.5% and 0.73%, respectively.

`COc1ccc(Nc2nc(NCc3cccnc3)cc(-c3ccc(OC)cc3)n2)cc1`: the inhibition in test [1] is -0.44%; in test [2], 0.66%; in test [3], -0.82%.

For `CC(C)C(=O)NC(NC(=S)Nc1ccc(Br)cc1)C(Cl)(Cl)Cl` (configuration not stated), the inhibition in test [1] is -2.18%; in test [2] it was 2.18%; in test [3] it was -0.89%.

As to `CC(C)c1ccc(CN2CCC(NC(=O)c3ccc(-c4ccccc4F)s3)CC2)cc1`, the inhibition was 0.51% in test [1], 0.39% in test [2] and -1.39% in test [3].

In the case of `C=CCCCNCC(NCCCNc1cc(=O)c2ccccc2[nH]1)c1cc(Br)cc(Br)c1` (configuration not stated), the inhibition in test [1] is -2.22%; in test [2] it was -0.98%; in test [3] it was 0.77%.

As to `CCOc1ccc(-c2nonc2NC(=O)c2cccc(Cl)c2)cc1OCC`, the inhibition in test [1] was 2.52%; in test [2], 3.66%; in test [3], -0.71%.

In the case of `c1cncc(NCc2ccc(-c3cc4ccncc4cc3OC3CCNCC3)s2)c1`, the values for the inhibition in test [1], in test [2] and in test [3] were 4.74%, 5.2% and 4.54%, respectively.

`COc1ccc(-c2cnc3ccc(NCc4ccc(F)cc4)nn23)cc1OC`: the inhibition in test [1] was 4.06%; in test [2] it was 4.1%; in test [3], 1.96%.

For the molecule `Cc1cc(=O)oc2c1ccc1oc(C(O)c3ccc(Cl)cc3)c(C)c12` (configuration not stated), the results for the inhibition in test [1], in test [2] and in test [3] were -0.12%, 0.59% and -1.6%, respectively.

In the case of `O=C(Nc1cccc(CN2CCCN(Cc3ccc(F)cc3)CC2)c1)c1cc2ccccc2s1`, the results for the inhibition in test [1], in test [2] and in test [3] were -2.26%, -1.55% and -0.88%, respectively.

In the case of `CCN(CC)c1ccccc1CNC(=O)c1cc(Cl)c(N)cc1OC`, the inhibition turned out to be 9.4% in test [1], 9.03% in test [2] and 8.59% in test [3].

With `O=C(Nc1ccccc1)Nc1cccc(-c2nn3c(OCC4CCCCN4)cccc3c2-c2ccncc2)c1` (configuration not stated), the inhibition worked out at 5.24% in test [1], 1.67% in test [2] and 1.3% in test [3].

`Cc1nc2nc(N)nc(N)c2c(C)c1Cc1cccc(C(F)(F)F)c1`: the values for the inhibition in test [1], in test [2] and in test [3] were -1.41%, -2.48% and -2.32%, respectively.

`O=[N+]([O-])c1ccc2ncnc(Nc3ccc(F)c(Cl)c3)c2c1`: the inhibition in test [1] was 2.27%; in test [2] it was 0.68%; in test [3], 2.32%.

Turning to `Cc1nc(-c2cccc(C(=O)Nc3cnc4ccccc4c3)c2)no1`, the inhibition in test [1] came out at 5.51%; in test [2] it was 3.53%; in test [3], 3.52%.

In the case of `CC(C)(CNC(=O)/C=C/c1ccc(Cl)c(Cl)c1)CNc1cc(=O)c2ccccc2[nH]1`, the inhibition is -0.77% in test [1], 0.05% in test [2] and -2.49% in test [3].

With `O=C(Nc1cccc(Cl)c1Cl)N[C@H]1CCN(CCCCCNC(=O)C2CC2c2ccc(Cl)c(Cl)c2)C1` (some centres not stated), the figures for the inhibition in test [1], in test [2] and in test [3] were 5.31%, 4.52% and 1.19%, respectively.

As for `Fc1ccc2[nH]c(-c3cccc(-c4ccc(CN5CCN(c6ccncc6)CC5)cc4)c3)nc2c1`, the inhibition is 0.76% in test [1], 1.36% in test [2] and 0.8% in test [3].

For the molecule `CNS(=O)(=O)c1ccc(NC(=O)c2cc(-c3cccnc3)nc3ccc(Br)cc23)cc1`, the values for the inhibition in test [1], in test [2] and in test [3] were 2.58%, 2.73% and 3.77%, respectively.

Turning to `N#CCCN1CCN(Cc2ccc(-c3cccc(-c4nc5cc(F)ccc5[nH]4)c3)cc2)CC1`, the inhibition in test [1] came to 2.61%; in test [2], 2.18%; in test [3], 3.17%.

Turning to `O=C(Nc1cccc(F)c1)N(Cc1ccc(-c2cccc(CN3CCNCC3)c2)cc1)C1CCN(Cc2ccccc2)CC1`, the values for the inhibition in test [1], in test [2] and in test [3] were 7.44%, 6.99% and 6.85%, respectively.

For `FC(F)(F)COc1ccc2ccccc2c1CCNCCCCNCCc1c(OCC(F)(F)F)ccc2ccccc12`, the inhibition in test [1] amounted to 105%; in test [2], 103%; in test [3], 107%.

For `CN1CCN(c2ccc(Nc3c(C(N)=O)cnc4cc(-c5ccoc5)ccc34)cc2)CC1`, the figures for the inhibition in test [1], in test [2] and in test [3] were 15.1%, 24.6% and 3.57%, respectively.

For `CC(C)CNCc1ccc(-c2cccc(CN(CCN(C)C)C(=O)CCC3CCCC3)c2)cc1`, the results for the inhibition in test [1], in test [2] and in test [3] were 30%, 23.7% and 11.2%, respectively.

For `COc1ccc2c(c1CCNCCCCNCCc1c(OC)ccc3c1CCCC3)CCCC2`, the figures for the inhibition in test [1], in test [2] and in test [3] were 47.3%, 61.4% and 52.9%, respectively.

On to `CC(C)CNC(=O)c1cncc(-c2cccc(CNC3Cc4ccccc4C3)c2)c1`, for which the inhibition in test [1] stood at 10.7%; in test [2], 6.1%; in test [3] it was 6.4%.

With `Nc1nc(N)c2c(n1)CCc1cc(Br)ccc1-2`, the inhibition was found to be 1.65% in test [1], 4.52% in test [2] and 2.4% in test [3].

On to `Oc1ccc(C=NNC(S)=Nc2cccc3ccccc23)c(O)c1`, for which the inhibition turned out to be 4.86% in test [1], 4.96% in test [2] and 2.47% in test [3].

As for `COc1ccc(NC(=O)Nc2cc(C)nc3ccccc23)cc1Cl`, the inhibition in test [1] was determined as 9.47%; in test [2], 8.02%; in test [3], 7.39%.

As for `CC1(CCN2CCC(c3c[nH]c4cnccc34)CC2)CCCc2c(Br)cccc2C1=O` (configuration not stated), the inhibition in test [1] stood at 54.7%; in test [2], 25.4%; in test [3], 95.5%.

In the case of `Cc1cc2c(cc1C(F)(F)F)N(C(=O)Nc1cc(OCCN(C(C)C)C(C)C)cc(C(F)(F)F)c1)CC2`, the values for the inhibition in test [1], in test [2] and in test [3] were 10.4%, 9.23% and 6.19%, respectively.

Turning to `CCN(CCN(C)C)Cc1ccc(-c2ccc(NS(=O)(=O)c3cccc(Cl)c3)cc2)cc1`, the inhibition in test [1] is 7.37%; in test [2] it was 0.64%; in test [3], -1.5%.

For the molecule `O=C(Nc1ccc(N2CCCN(Cc3cccc(F)c3)CC2)cc1)c1ccccc1`, the inhibition in test [1] was 0.26%; in test [2], -0.73%; in test [3], -0.78%.

`N#Cc1cncc(-c2nc3c(N4CCC(Cc5ccccc5)CC4)cccc3n2CCNCc2ccccc2)c1`: the inhibition turned out to be 5.27% in test [1], 4.45% in test [2] and 6.16% in test [3].

Take `CC[C@H](NC(=O)c1ccc(NC(=O)OC(C)(C)C)cc1)C(=O)N[C@@H](CO)C(=O)NCCCCc1ccccc1`: the inhibition is 1.96% in test [1], 1.3% in test [2] and -0.11% in test [3].

For `Fc1cccc(COc2ccc(Nc3ncnc4ccc(-c5nnc(C(F)(F)F)o5)cc34)cc2Cl)c1`, the results for the inhibition in test [1], in test [2] and in test [3] were 4.63%, 4.57% and 1.46%, respectively.

With `Cc1cc(Cl)ccc1NC(=O)NCCCCCN1CCC(c2c[nH]c3ccccc23)CC1`, the results for the inhibition in test [1], in test [2] and in test [3] were 11.4%, 14.9% and 10.4%, respectively.

On to `CN1CCCC(CN2CCN(Cc3cccc(-c4ccc(-c5nc6ccccc6[nH]5)s4)c3)CC2)C1` (configuration not stated), for which the inhibition in test [1] was 7.08%; in test [2], 6.85%; in test [3] it was 3.05%.

For `COCc1ccccc1C(=O)NCCOc1cc(C)cc(C)c1`, the inhibition is -0.29% in test [1], 0.17% in test [2] and -0.46% in test [3].

For `CCCCCCNc1cc(C)nc(NC(=N)Nc2cccc(C(F)(F)F)c2)n1`, the inhibition is 1.36% in test [1], 3.48% in test [2] and 4.89% in test [3].

For the molecule `CCCCN1CC[C@@H](CCC(O)c2ccnc3ccc(OCCC(C)C)cc23)[C@@H](CC)C1` (some centres not stated), the inhibition came to 1.18% in test [1], 4.04% in test [2] and 3.24% in test [3].

Usually inhibition stands for the drop in the measured response relative to a control, in per cent.
